Assay results: the supplement of paper PMC13380429
A number with no mark means an inactive call.

tested on: Vero E6 infected with SARS-CoV-2; assay: inhibition of SARS-CoV-2 cytopathic effect; higher = more antiviral protection, active = above 15; conditions: 833.33 nM; 48 h

SMILES	inhibition of SARS-CoV-2 cytopathic effect [%]
CC(C)CN(C[C@@H](O)[C@H](Cc1ccccc1)NC(=O)O[C@H]1CCOC1)S(=O)(=O)c1ccc(N)cc1 [amprenavir]	-1.76
CN(C)CCCCSC(=N)N	1.23
Cc1cccc(C)c1NC(=O)c1ccccc1C(=O)O [ftaxilide]	0.63
O=C(/C=C/c1ccc2c(c1)OCO2)N1CCCCC1 [ilepcimide]	-1.12
Oc1ccc(Nc2nc(-c3ccc(Cl)cc3)cs2)cc1	1.03
N#Cc1cc2c(OCC(O)CN3CCN(C(c4ccccc4)c4ccccc4)CC3)cccc2[nH]1 (configuration not stated)	4.21
CC[C@H]1[C@@H](O)[C@@H]2[C@H](CC[C@]3(C)[C@@H]([C@H](C)CCC(=O)O)CC[C@@H]23)[C@@]2(C)CC[C@@H](O)C[C@@H]12 [obeticholic-acid]	2.73
O=C(COc1ccc(Cl)cc1)N1CCN(Cc2ccc3c(c2)OCO3)CC1 [fipexide]	1.62
CCC(CC)COC(=O)[C@H](C)N[P@](=O)(OC[C@H]1O[C@@](C#N)(c2ccc3c(N)ncnn23)[C@H](O)[C@@H]1O)Oc1ccccc1 [Remdesivir]	0.56
N=C(N)NC(=N)Nc1ccccc1 [1-phenylbiguanide]	1.34
Cc1ccc2c(c1)[C@]13CCCC[C@@H]1[C@H](C2)N(C)CC3 [dimemorfan]	1.02
Oc1ccc([C@H]2COc3cc(O)ccc3C2)cc1 [equol]	3.83
